PG9 Ab binder – binds the HIV-1 gp120 antibody PG9 | TR-FRET gp120-PG9 antibody binding | inhibition, % at 6.7 µM | 360,000 compounds, 0.43% hits; in the data active = inhibition above about 8.5%
rCAG binder – molecules binding r(CAG) RNA repeats; r(CAG) RNA repeat, TO-PRO-1 dye displacement fluorescence; inhibition, % at 3 µM; 370,000 compounds, 1.3% hits; AID 651821;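 active = inhibition above the plate cutoff, the mean of all test compounds on that plate plus 3 SD, cut at about 35% in these data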;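 also: 0% = DMSO alone and 100% = 100 µM mitoxantrone as full dye displacement; higher means more dye released from RNA so lower well fluorescence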
HGIII-sPLA2 inh – Blocks human group III sPLA2 activity. Q9NZ20. QFRET BODIPY PC-A2 liposome hydrolysis, fluorescence. inhibition, % at 12.2 µM. 370,000 compounds, 0.56% hits;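 active = inhibition above mean plus 3 SD of compounds lying within the high and low control bounds, cut at about 19% in these data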;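 also: 0% = median of test compound wells and 100% = no enzyme DMSO wells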
Target sequence (Q9NZ20 whole entry, looked up): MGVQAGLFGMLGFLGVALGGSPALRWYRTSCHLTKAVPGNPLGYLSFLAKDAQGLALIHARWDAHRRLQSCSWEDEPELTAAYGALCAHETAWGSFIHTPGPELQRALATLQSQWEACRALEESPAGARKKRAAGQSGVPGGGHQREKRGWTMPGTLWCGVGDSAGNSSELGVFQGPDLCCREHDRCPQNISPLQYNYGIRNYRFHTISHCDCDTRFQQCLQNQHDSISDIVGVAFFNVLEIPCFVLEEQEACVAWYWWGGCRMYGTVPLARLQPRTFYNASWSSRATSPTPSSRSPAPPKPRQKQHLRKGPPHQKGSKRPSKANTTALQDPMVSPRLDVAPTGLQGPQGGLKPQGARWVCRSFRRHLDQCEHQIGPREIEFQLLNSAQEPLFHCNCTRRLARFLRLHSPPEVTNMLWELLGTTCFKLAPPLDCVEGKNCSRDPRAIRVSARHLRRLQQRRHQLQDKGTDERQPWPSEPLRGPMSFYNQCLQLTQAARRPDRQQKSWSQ
MsrA inhibitor – inhibitors of bovine MsrA | purified bovine MsrA, absorbance read-out | inhibition, % at 15.5 µM | 360,000 compounds, 0.75% hits | AID 651718;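 also: 0% = vehicle wells with enzyme and 100% = reference inhibitor wells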
MsrA act – bovine methionine sulfoxide reductase A activation; purified bovine MsrA, absorbance read-out; activation, % at 10.6 µM; 360,000 compounds, 0.3% hits; AID 602163; in the data active = activation above about 7.5%;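 also: 0% = vehicle and 100% = reference activator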
MsrA inh confirm – bovine MsrA inhibition, confirmed; inhibition, % at 15.5 µM; purified bovine MsrA, absorbance read-out; 2,300 compounds, 41% hits; shares compounds with MsrA inhibitor; AID 651822;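 also: coupled to thioredoxin reductase with NADPH and selenocystamine and DMSO as substrate; 0% = vehicle only and 100% = full effect of reference inhibitor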
Numbers without * were called inactive; / = no result shown. In the library only some 3.2% were active in any assay of this set; here they are far more common. Rule as the data show it, unless noted: active = inhibition above about 4.5%; inactive = the rest.

SMILES | PG9 Ab binder | rCAG binder | HGIII-sPLA2 inh | MsrA inhibitor | MsrA act | MsrA inh confirm
Cc1ccc(C(=O)N/N=C/c2ccc3c(c2)OCO3)o1 | 0 | 2 | 6 | 5.8* | -7 | 5.7*
N#CC(c1ccc(O)cc1)N1CCN(C(C#N)c2ccc(O)cc2)CC1 (centres undefined) | -1 | 2 | 4 | 5.0* | -5 | 1
CCCCNC(=O)C[C@H]1C[C@@]2(C(=O)OC)C(=C[C@H](C3CCCC3)O[C@@H]2C)N(Cc2cccc3ccccc23)C1=O | / | 7 | -11 | / | / | /
COC(=O)[C@]12CCCCC=C1N(Cc1ccc(OC)cc1)C(=O)[C@@H]2CC(=O)NCC12CC3CC(CC(C3)C1)C2 | / | 6 | -14 | / | / | /
C(=C\c1nc2ccccc2[nH]1)/c1ccccc1 | 0 | 0 | 3 | 4.7* | -9 | 4
CC(C)CCNc1nc(N)c([N+](=O)[O-])c(NCCO)n1 | 0 | -4 | 9 | 4.9* | -11 | 5.1*
COc1ccc(C)cc1S(=O)(=O)Nc1cccc(C)c1 | -2 | -2 | 2 | 0 | 0 | /
CCCCCN1CCCCC(NC(=O)c2cccc(C(F)(F)F)c2)C1=O (centres undefined) | / | -4 | 5 | / | / | /
Clc1cc(Cl)cc(CNC2CCC23CCCCC3)c1 (centres undefined) | / | / | 2 | / | / | /
COc1ccc(C=CC(C)=NNC(=O)c2ccncc2)cc1 | -5 | 0 | -1 | 5.3* | -4 | 6.0*
CNC(=O)c1cc2ccc(OC)cc2oc1=O | -1 | -2 | -1 | 5.2* | -4 | 5.7*
CCOC(=O)c1csc(NC(=O)C2CCCN(S(=O)(=O)c3cccs3)C2)n1 (centres undefined) | / | 2 | 2 | / | / | /
O=S1(=O)CC2c3ccc(F)cc3CN2CN1Cc1ccccc1 (centres undefined) | / | 3 | 1 | / | / | /
C=CCn1c(COc2ccc(C)cc2)nnc1SCc1ccc([N+](=O)[O-])cc1 | / | -1 | -13 | / | / | /
CC(/C=C/c1ccc2c(c1)OCO2)=N\NC(=O)C(O)c1ccccc1 (centres undefined) | 1 | -1 | 11 | 4.9* | -5 | 5.0*
S=C(Nc1ccc(Br)cc1)OCCN1CCCC12CCC(c1ccccc1)CC2 (centres undefined) | / | / | 1 | / | / | /
Cc1ccc(/C=C(\C#N)C(=O)Nc2c(C)cccc2C)s1 | -1 | 0 | -10 | 7.1* | -4 | 6.1*
CS(=O)(=O)c1ccccc1C(=O)Nc1cc(Cl)ccc1-n1cncn1 | 0 | 0 | 5 | 0 | -5 | /
CCOc1ccc(NC(=O)c2cc3ccccc3cc2O)cc1 | 3 | 15 | -40 | 2 | -4 | /
COc1ccc(CN2C(=O)[C@]3(NCCc4c3[nH]c3ccc(OC)cc43)c3cc(F)ccc32)cc1 | / | 6 | -16 | / | / | /
O=c1nc(N2CCOCC2)nc(N/N=C/c2ccc3c(c2)OCO3)[nH]1 | -2 | 4 | 2 | 5.5* | -2 | 2
CC(C)(C)OC(=O)C[C@@H]1C/C=C\C[C@H](CC(=O)N[C@@H](CO)Cc2ccccc2)C(=O)N[C@H](C(C)(C)C)COC1=O | 0 | -13 | -4 | 0 | 0 | /
O=C(O)CCC(=O)N1c2ccccc2NC2=C(C(=O)CC(c3ccc(F)cc3)C2)C1c1ccc([N+](=O)[O-])o1 (centres undefined) | 2 | 19 | -4 | 7.0* | -4 | 4.6*
CN(C)/C=N/c1nc2ncc(-c3ccc(Cl)cc3)c(/N=C/N(C)C)n2n1 | -1 | -3 | 6 | 5.2* | -8 | 3
O=C(N/N=C/C=C/c1ccc2c(c1)OCO2)C(O)c1ccccc1 (centres undefined) | -1 | 0 | -3 | 6.7* | -7 | 4.8*
SMILES | PG9 Ab binder | rCAG binder | HGIII-sPLA2 inh | MsrA inhibitor | MsrA act | MsrA inh confirm
CCOC(=O)CNC(=O)CSc1nnnn1-c1ccc(C)c(C)c1 | 1 | -2 | 6 | 1 | -7 | /
COC(=O)C1CN(C2CC2)CCS(=O)(=O)N1Cc1cn(Cc2ccccc2)nn1 (centres undefined) | / | 2 | 15 | / | / | /
CCCCc1nnc(NC(=O)CSc2nc(O)c(Cc3ccccc3)c(=O)[nH]2)s1 | 0 | 0 | 12 | 1 | -14 | /
NS(=O)(=O)c1ccc(NC(=S)NNC(=O)c2ccc(Br)o2)cc1 | -3 | 4 | 12 | 4.9* | 2 | 3
COC(=O)[C@]12C[C@H](CC(=O)NCCc3ccccc3OC)C(=O)N(CCC3=CCCCC3)C1=C[C@H](C(C)C)O[C@@H]2C1CC1 | / | 2 | -2 | / | / | /
COc1cc(/C=N/NC(=O)c2ccc3c(c2)OCCO3)cc(Cl)c1O | -13 | 6 | 3 | 6.0* | -9 | 5.0*
O=C(NCc1ccc(F)c(F)c1)C1CCCN(c2nc3ccccc3o2)C1 (centres undefined) | / | 0 | 9 | / | / | /
O=C(N/N=C\C=C\c1ccc2c(c1)OCO2)c1ccc(F)cc1 | -3 | 0 | 3 | 6.4* | -5 | 4.9*

High-throughput results deposited in PubChem by The Scripps Research Institute Molecular Screening Center.
